Among the data in ChEMBL document CHEMBL4513216, “Probing the Open Global Health Chemical Diversity Library for Multistage-Active Starting Points for Next-Generation Antimalarials” (ACS Infect Dis, 2020) are INHIBITION values, retold here.

About 8,600 (12%) of roughly 69,000 compounds showed an effect of 50% or more. The list comes from a sample in which strong results are over-represented; it also holds similar structures and randomly drawn compounds.

This assay has as its system Plasmodium berghei. In words: Screen against P. berghei liver stage (PbLuc), transformed with Luciferase, at 10uM. The assay is classed as functional, HepG2. The settings on record: tested at 10 uM.
Regarding `Cc1noc(C(C)C)c1C(=O)NCC(c1cccs1)N(C)C` (configuration not stated), the INHIBITION amounted to 2.3%.

Consider `CC(C)NC(=O)N1CCN(CC2CC2)CC2(CC(=O)N(C)C2)C1` (configuration not stated), for which the INHIBITION is given as 79.5%.

On to `COC(=O)C1CN(Cc2nc(C(C)(C)C)cs2)C[C@@H](C)O1` (some centres not stated), for which the INHIBITION is listed as 21.7%.

`Cc1ccc(CN2CCC(NC(=O)c3scnc3C)CC2)cc1`: the INHIBITION came to 40.9%.

With `O=C1NCCN1C1CCN(CCOc2ccccc2F)CC1`, the INHIBITION was found to be 63.85%.

As for `Nc1nc(N2CCCCC2)ncc1C(=O)NCc1ccc(F)c(Cl)c1`, the INHIBITION is reported as 26.4%.

Regarding `O=C(c1ccc[nH]1)N1Cc2nccn2CC(Cn2ncccc2=O)C1` (configuration not stated), the INHIBITION was found to be -87.3%.

For `O=C(C[S+]([O-])Cc1cccc(Cl)c1)NC1CCCC1` (configuration not stated), the INHIBITION was determined as 15.2%.

Take `CCOCc1cc(CNC2CCCc3c2cnn3CC)ccc1OC` (configuration not stated): the INHIBITION is on record as 33.8%.

On to `CSCC(CCO)NC(=O)Nc1ccc(C)cc1C` (configuration not stated), for which the INHIBITION is reported as -7.53%.

Consider `CCN1CCn2c(C)cnc2C12CCN(C(=O)c1ccco1)CC2`, for which the INHIBITION amounted to 3.81%.

Consider `O=C(CCc1nccs1)N1CCCC(n2ccnc2)C1` (configuration not stated), for which the INHIBITION is -1.14%.

Regarding `NC(=O)CC1CCCCN1C(=O)c1cccc(C(F)(F)F)c1` (configuration not stated), the INHIBITION is listed as 37.4%.

Regarding `Cc1noc(C)c1CN1Cc2cnn(C)c2C(COCC2CC2)C1` (configuration not stated), the INHIBITION was found to be 54.4%.

Regarding `CCn1cc(NC(=O)NCCN2CCc3ccccc3C2)cn1`, the INHIBITION was determined as 17.5%.

With `CCC[C@@H]1CN(C(=O)c2cc3ccccc3s2)C[C@H]1NS(C)(=O)=O`, the INHIBITION amounted to 20.1%.

As to `Cc1cc(N2CCN(C(=O)CCc3scnc3C)CC2)nc(N)n1`, the INHIBITION worked out at -6.72%.

With `CN1CCc2cc(C(CNS(=O)(=O)c3cccs3)N3CCCC3)ccc21` (configuration not stated), the INHIBITION was 20.5%.

Consider `CCc1ccc(C(=O)N2CCN(c3nc(C)cc(OC)n3)CC2)o1`, for which the INHIBITION is reported as 19.2%.

On to `Cc1cc(C2CCC2)nc(N2CC(n3cccn3)C2)n1`, for which the INHIBITION is recorded as -9.91%.

As for `COc1cc(CNC(C)Cn2cccn2)cc2c1OCO2` (configuration not stated), the INHIBITION is 12.6%.

As to `CCCc1nc(N[C@H]2COC[C@@H]2N2CCCC2)c2cnn(C)c2n1`, the INHIBITION is reported as 25.8%.

Consider `CCCN1CCN(C(=O)Nc2ccccc2Cl)[C@H]2CS(=O)(=O)C[C@H]21`, for which the INHIBITION was determined as -32.9%.

Turning to `CCN1CC[C@@]2(C(=O)N3CCOCC3)CCN(C(=O)CC(C)C)CC[C@@H]12`, the INHIBITION was 11.2%.

With `CCOC(=O)[C@H]1[C@@H](O)C(=O)N(C)C12CCN(C(=O)OCC)CC2`, the INHIBITION is listed as 20%.

For the compound `CC(C(=O)O)n1nc(C(F)(F)F)c(Cl)c1C1CC1` (configuration not stated), the INHIBITION worked out at 7.3%.

With `Cc1csc(N2CCCN(C(=O)c3ccsc3)CC2)n1`, the INHIBITION worked out at -36.4%.

On to `c1cnc(-c2nn3c(CN4CCCCCC4)nnc3s2)cn1`, for which the INHIBITION worked out at 21.7%.

With `CCC1=N[C@@]2(CC[C@@H]3CN(CC(C)C)C[C@@H]32)C(=O)N1`, the INHIBITION is reported as 24.9%.

On to `CC(C)CN1C(=O)CO[C@@H]2CN(C(=O)CC(F)(F)F)C[C@H]21`, for which the INHIBITION is 54.1%.

In the case of `c1coc(COCc2ncn3c2CN(Cc2cccs2)CCC3)c1`, the INHIBITION came out at 56.7%.

As to `Cc1csc2ncc(-c3ccnc(N4CCCC4)n3)c(=O)n12`, the INHIBITION turned out to be -71.6%.

Regarding `CC1=Nc2c(c(=O)[nH]n2C2CCCCC2)C(c2cccnc2)S1` (configuration not stated), the INHIBITION was 14.2%.

Take `Cc1cc(C(=O)NC(C)Cc2cccc(Cl)c2)n(C)n1` (configuration not stated): the INHIBITION is listed as 18.6%.

On to `O=C(c1ccc(Cn2cc(Br)cn2)cc1)N1CCCC1`, for which the INHIBITION came out at 53.5%.

With `CCSCc1ccc(C(=O)N2CCCN(CC)CC2)cc1`, the INHIBITION is 47%.

Consider `Cc1cc(C)n(CCCNC(=O)NCc2c(C)cc(C)[nH]c2=O)n1`, for which the INHIBITION was determined as 38.9%.

Turning to `CCc1ccc(C(=O)N2CCCC2c2c(C)nn(C)c2OC)o1` (configuration not stated), the INHIBITION was -11.2%.

`Cc1noc(C)c1CN1C[C@@H]2CC(F)(F)C[C@@H]2C1`: the INHIBITION is 87.2%.

Consider `O=C(CNc1cc(-n2cnnn2)ccc1F)NCc1ccccc1`, for which the INHIBITION was 53.4%.

As for `Cc1nc(CNC(=O)NCc2cccnc2N(C)C)cs1`, the INHIBITION was determined as -27.8%.

For the compound `O=C(NC1CC1)[C@@H]1C[C@@H]2CCN(Cc3ccccc3)C[C@@H]2O1`, the INHIBITION is 47.4%.

Regarding `NS(=O)(=O)Cc1cccc(C(=O)N2CCCC(n3cccn3)C2)c1` (configuration not stated), the INHIBITION worked out at 14.815%.

For `O=C(c1ccncc1)N1CC[C@H]2[C@H]1CCN2S(=O)(=O)C1CC1`, the INHIBITION is on record as -69.3%.

As for `Cc1cnnn1Cc1nnn2c1CN(Cc1ccccn1)CCC2`, the INHIBITION is on record as 42.6%.

Turning to `Cc1cnn(CC2CCCN2C(=O)c2cc(C)nc3[nH]nc(C)c23)c1` (configuration not stated), the INHIBITION was -37.7%.

On to `Cc1cncc(C(=O)N2CCCC(O)(CN3CCCC3)C2)c1` (configuration not stated), for which the INHIBITION is on record as 4.13%.

As to `O=c1[nH]nc2c(S(=O)(=O)N3CCCC3)cccn12`, the INHIBITION is reported as 6.12%.

Take `COc1ccc(C2=CN=C(C(F)(F)F)CC2N)cc1` (configuration not stated): the INHIBITION amounted to -0.371%.

In the case of `Cc1nsc(N2CCN(CC(=O)NCc3ccc(F)cc3)CC2)n1`, the INHIBITION is listed as 40.9%.

Take `CNC(=O)[C@@H]1CN(C(=O)C(C)C)C[C@H]1c1ccnc(N2CCCC2)n1`: the INHIBITION is reported as 21.7%.

As for `CNc1ncc(CN(C)c2nc(C)c3ccc(S(C)(=O)=O)cc3n2)cn1`, the INHIBITION is listed as -9.54%.

As to `Fc1ccccc1Sc1ccccc1CNC1=NCCN1`, the INHIBITION came out at 75.7%.

Take `CN1CC(=O)N(c2ccsc2)CC12CCN(S(=O)(=O)c1ccccc1)C2` (configuration not stated): the INHIBITION is recorded as -41.4%.

Consider `Cc1nc(C(F)(F)F)nc(N2CCC(O)(C(=O)O)CC2)c1C`, for which the INHIBITION came out at 24.4%.

Regarding `CC(c1nc(C(C)(C)C)no1)N1CCN(Cc2ccc(C#N)cc2)CC1` (configuration not stated), the INHIBITION worked out at -4.94%.

Consider `NC(=O)C1CCN(C(=O)NCc2ccccc2-n2cccn2)CC1`, for which the INHIBITION is 44.1%.

On to `O=C(c1ccnnc1)N1C[C@@H](OCc2cccnc2)[C@H]2OCCC[C@H]21`, for which the INHIBITION turned out to be 37.1%.

`CC1CCN(C(=O)[C@@H]2C[C@@H]3CCN(CC4CCOCC4)C[C@@H]3O2)CC1`: the INHIBITION is listed as -24.9%.

For the compound `CCOc1cc(CNCCCn2ccnc2)cc(Cl)c1OCC`, the INHIBITION is reported as 58.1%.

As for `CN(C)S(=O)(=O)N1C[C@H]2CCC[C@@]2(COCC2CC2)C1`, the INHIBITION is given as 63%.

Take `Cn1cnnc1C1CCCN(C(=O)c2ccccn2)C1` (configuration not stated): the INHIBITION is reported as 13.6%.

For the compound `CCN(Cc1nc2c(cnn2C)c(=O)[nH]1)Cc1cccs1`, the INHIBITION is 44.6%.

Consider `COCC1CN(c2ncc(F)cn2)Cc2cnn(C)c21` (configuration not stated), for which the INHIBITION is 19.6%.

Consider `Cc1noc(C)c1CCC(=O)NCC1(O)CCCN(c2ccccn2)C1` (configuration not stated), for which the INHIBITION was 30.4%.

Regarding `Cn1cc(C(O)CNC(=O)c2ccc(F)cc2Cl)cn1` (configuration not stated), the INHIBITION turned out to be 51.6%.

`CCOC1CCN(C(=O)NCc2ccc(C(=O)N(C)C(C)C)cc2)CC1`: the INHIBITION was 27.6%.
